# Pf apPOL block: Pf-apPOL DNA polymerase inhibition. Recombinant Pf-apPOL, molecular beacon fluorescence, 1.5 h. inhibition, % at 10 µM. 0.25% of 210,000 active. AID 1794808
# mHTT CaM bind: mHTT-calmodulin interaction abrogation | P42858 | AlphaScreen His-mHTT/GST-CaM binding, luminescence | inhibition, % at 15 µM | 3.6% of 190,000 active | AID 1671202;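 note: 0% = both proteins with DMSO and 100% = one protein alone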
# Target sequence (P42858 whole entry, looked up, stated change not applied): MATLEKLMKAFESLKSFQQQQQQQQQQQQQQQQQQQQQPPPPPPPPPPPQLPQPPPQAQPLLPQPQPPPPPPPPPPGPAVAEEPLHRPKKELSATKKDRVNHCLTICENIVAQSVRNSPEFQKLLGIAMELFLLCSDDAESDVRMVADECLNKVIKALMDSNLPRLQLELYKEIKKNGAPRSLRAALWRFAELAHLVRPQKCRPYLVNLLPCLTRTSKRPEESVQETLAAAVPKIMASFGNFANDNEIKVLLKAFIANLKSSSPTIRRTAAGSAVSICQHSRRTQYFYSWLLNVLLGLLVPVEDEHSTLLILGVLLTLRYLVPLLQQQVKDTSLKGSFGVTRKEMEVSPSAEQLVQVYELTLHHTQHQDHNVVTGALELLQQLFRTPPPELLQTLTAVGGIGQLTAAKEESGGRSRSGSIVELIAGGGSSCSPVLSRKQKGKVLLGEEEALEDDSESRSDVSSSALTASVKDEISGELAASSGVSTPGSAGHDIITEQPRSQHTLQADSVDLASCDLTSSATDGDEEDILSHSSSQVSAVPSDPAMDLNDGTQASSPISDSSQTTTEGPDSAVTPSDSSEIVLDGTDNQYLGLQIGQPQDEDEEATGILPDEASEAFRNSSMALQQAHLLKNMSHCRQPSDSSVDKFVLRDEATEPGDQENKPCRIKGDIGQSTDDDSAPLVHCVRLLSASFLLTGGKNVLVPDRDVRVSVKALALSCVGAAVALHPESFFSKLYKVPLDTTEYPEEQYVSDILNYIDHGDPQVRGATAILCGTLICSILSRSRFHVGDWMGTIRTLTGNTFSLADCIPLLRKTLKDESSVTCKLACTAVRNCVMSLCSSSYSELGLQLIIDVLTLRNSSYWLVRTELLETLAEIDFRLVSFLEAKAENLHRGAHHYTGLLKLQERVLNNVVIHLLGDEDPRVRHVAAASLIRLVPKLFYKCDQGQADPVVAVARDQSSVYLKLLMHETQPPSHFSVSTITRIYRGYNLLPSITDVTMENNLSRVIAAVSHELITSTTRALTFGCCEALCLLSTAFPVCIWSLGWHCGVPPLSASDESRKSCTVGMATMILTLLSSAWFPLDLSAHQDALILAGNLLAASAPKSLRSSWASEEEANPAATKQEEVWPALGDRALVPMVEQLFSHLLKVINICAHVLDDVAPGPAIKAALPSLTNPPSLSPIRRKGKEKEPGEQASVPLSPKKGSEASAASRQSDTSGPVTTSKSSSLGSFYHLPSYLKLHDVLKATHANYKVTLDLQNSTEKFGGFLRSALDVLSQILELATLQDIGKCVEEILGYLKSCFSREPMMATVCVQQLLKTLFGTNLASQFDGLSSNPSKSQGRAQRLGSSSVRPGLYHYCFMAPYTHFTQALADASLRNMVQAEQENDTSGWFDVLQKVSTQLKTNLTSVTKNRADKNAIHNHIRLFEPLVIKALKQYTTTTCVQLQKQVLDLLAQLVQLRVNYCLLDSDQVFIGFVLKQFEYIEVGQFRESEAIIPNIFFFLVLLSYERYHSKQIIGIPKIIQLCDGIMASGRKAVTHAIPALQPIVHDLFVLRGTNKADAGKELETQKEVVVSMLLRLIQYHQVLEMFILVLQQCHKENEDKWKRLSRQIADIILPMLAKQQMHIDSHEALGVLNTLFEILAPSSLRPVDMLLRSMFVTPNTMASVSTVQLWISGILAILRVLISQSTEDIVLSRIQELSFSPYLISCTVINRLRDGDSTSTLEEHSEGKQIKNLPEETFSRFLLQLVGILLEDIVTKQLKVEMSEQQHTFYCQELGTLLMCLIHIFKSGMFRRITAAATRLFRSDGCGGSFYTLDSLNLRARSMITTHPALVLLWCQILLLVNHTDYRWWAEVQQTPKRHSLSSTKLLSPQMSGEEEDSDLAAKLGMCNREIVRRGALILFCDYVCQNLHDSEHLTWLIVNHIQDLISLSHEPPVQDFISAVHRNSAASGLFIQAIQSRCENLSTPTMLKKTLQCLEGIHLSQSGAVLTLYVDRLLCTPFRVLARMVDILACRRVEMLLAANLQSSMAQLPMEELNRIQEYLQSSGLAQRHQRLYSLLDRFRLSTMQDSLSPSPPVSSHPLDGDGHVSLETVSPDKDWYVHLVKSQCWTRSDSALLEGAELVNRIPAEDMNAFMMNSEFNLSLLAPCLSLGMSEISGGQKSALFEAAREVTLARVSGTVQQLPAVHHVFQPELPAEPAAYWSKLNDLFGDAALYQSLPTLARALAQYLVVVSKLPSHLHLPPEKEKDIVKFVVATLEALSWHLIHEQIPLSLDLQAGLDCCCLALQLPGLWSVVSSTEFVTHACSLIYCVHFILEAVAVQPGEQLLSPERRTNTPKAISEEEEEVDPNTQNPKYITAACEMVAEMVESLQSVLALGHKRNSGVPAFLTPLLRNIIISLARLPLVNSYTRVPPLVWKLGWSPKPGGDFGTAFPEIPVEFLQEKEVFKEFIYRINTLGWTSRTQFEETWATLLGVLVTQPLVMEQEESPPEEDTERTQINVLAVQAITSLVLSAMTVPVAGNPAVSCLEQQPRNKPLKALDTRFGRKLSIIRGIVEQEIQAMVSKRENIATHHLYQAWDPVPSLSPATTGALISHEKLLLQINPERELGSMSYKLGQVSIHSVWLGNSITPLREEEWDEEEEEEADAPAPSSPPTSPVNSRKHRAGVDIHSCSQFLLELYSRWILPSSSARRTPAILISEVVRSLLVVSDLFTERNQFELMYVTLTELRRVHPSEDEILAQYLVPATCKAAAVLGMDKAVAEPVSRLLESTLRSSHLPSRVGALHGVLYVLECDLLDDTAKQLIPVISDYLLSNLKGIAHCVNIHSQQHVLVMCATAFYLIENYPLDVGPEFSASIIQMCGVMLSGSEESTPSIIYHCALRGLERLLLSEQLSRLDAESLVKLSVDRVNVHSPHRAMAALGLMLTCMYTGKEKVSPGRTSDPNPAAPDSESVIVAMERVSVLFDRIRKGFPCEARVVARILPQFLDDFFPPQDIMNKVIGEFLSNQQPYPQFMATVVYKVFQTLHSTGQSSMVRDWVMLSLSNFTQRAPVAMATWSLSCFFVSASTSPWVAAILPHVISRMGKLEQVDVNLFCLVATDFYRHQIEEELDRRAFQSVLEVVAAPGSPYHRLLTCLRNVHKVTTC
# Active calls of the source: *; i = inactive; . = no result given; + = active, no number; ! = not active in a repeat. Compounds with a hit are over-represented: about 3.5% of the library has one in this group of screens. Cut-off read from the data, not from the text of the source: active = inhibition above about 50%; inactive = the rest.
SMILES,Pf apPOL block,mHTT CaM bind
O=C(Nc1ccc2cn[nH]c2c1)c1ccc([N+](=O)[O-])o1,9,1
O=C(CC1CCCCC1)NC1CCN(C(=O)c2cc(-c3cccc(Cl)c3)n[nH]2)CC1,-10,3
Cc1nc2c(c(Nc3cc(C(=O)O)ccc3C)n1)CCC2,-12,-6
O=C(O)c1cccc(Nc2ncnc3sc(-c4ccccc4)cc23)c1,-12,8
Cc1cc(C)c(OCC(=O)Nc2ncc(Cl)cc2Cl)c(C)c1,5,6
Cc1nc(-c2nnc(NC(=O)Cn3c(=O)oc4ccccc43)o2)cs1,4,98*
c1coc(C2Oc3ccccc3C3CC(c4cccs4)=NN32)c1 (stereo not drawn),-9,92*
O=C(Nc1ccc(F)cc1)c1cc([N+](=O)[O-])nn1Cc1ccccc1,-8,3
Cc1ccc(N2NC(=O)/C(=C\c3ccc(N(C)C)c([N+](=O)[O-])c3)C2=O)cc1,-1,22
COc1ccc(N(C)C(=O)c2nc(C)n(C3CCN(C)CC3)c2C)cc1,6,76*
Cc1sc2nc(C)n(Cc3csc(-c4ccc(Cl)cc4)n3)c(=O)c2c1C,-4,-8
CN1c2cc(C(=O)NCc3ccc(F)c(Cl)c3)ccc2C(=O)N2CCCCC21 (stereo not drawn),-4,56*
COc1ccc(C(=O)CSc2nc(-c3cccs3)ccc2C#N)cc1OC,-3,-12
CC(=O)Nc1ccc(C2(C(=O)N3CCN(c4ccccc4)CC3)CCCCC2)cc1,-1,91*
NS(=O)(=O)c1cccc(-c2ccc(C=O)o2)c1,1,5
COc1ccc(/C=C(\NC(=O)c2ccco2)C(=O)Nc2cccc(C(C)=O)c2)cc1,-3,-5
COc1ccc(NC(=O)N2CCC3(CC2)Nc2cc(F)ccc2-n2cccc23)cc1OC,-2,61*
O=C(NCC(=O)N1CCOC(c2ccccc2)C1)c1c(F)cccc1F (stereo not drawn),-1,-2
c1cc(CNc2ccc3c(c2)CCC3)ccn1,-3,35
COc1cc(NS(=O)(=O)c2ccc3[nH]c4c(c3c2)CCCC4)cc(OC)c1OC,-4,83*
O=C(c1cc(-c2ccco2)on1)N1CCCC1c1ccc(Cl)cc1 (stereo not drawn),-2,32
OCCCc1nc2n(n1)C(c1cccc(Cl)c1)C=C(c1ccc(F)cc1)N2 (stereo not drawn),-6,41
Cc1ccc(Nc2nc(-c3ccccc3)cs2)cc1Cl,-7,54*
O=C(NCc1ccco1)N1CCc2c(nc3cc(-c4ccccc4Cl)[nH]n3c2=O)C1,-2,24
O=C(CN1C(=O)c2ccccc2C1=O)Nc1nnc(C2=COCCO2)o1,3,5
SMILES,Pf apPOL block,mHTT CaM bind
C=CCN1CC2=C(C1=O)C(c1ccc(C)cc1C)NC(=O)N2C (stereo not drawn),41,31
COc1ccc(/C=c2\sc3n(c2=O)CN(c2ccc(C)cc2)CN=3)cc1OC,-3,1
Cc1ccc(C)n1-c1ccc(Cl)c(O)c1,-1,96*
COc1ccc(NC(=O)CCc2csc(NC(=O)c3ccco3)n2)cc1Cl,-5,-1
O=C1/C(=C/c2ccccc2F)Sc2ccccc21,-5,58*
CCN(CC)C(=O)CC[C@H]1CC[C@]2(CCCN(Cc3ccc(Br)cc3)C2)O1,0,9
N#CC(c1ccccc1)N1CCCCC1 (stereo not drawn),7,.
Cc1cccc(C2CCCN2C(=O)Nc2ccccc2Br)c1 (stereo not drawn),5,-18
COc1cccc(-c2nc(=S)c3c([nH]2)Oc2c(cccc2OC)C3)c1O,43,53*
COc1cc2c(C(=O)O)c(C)oc2cc1S(=O)(=O)O,-3,-2
COc1cccc(-n2ccn(CC(=O)Nc3ccccc3C(F)(F)F)c(=O)c2=O)c1,-5,-8
CCN1C(=O)c2cccnc2Sc2cc(CNC(=O)C(C)(C)C)ccc21,-6,-3
CCc1ccc(C2CC(c3cc(OC)ccc3OC)n3ncnc3N2)cc1 (stereo not drawn),-7,51*
c1ccc2c3c([nH]c2c1)-c1nonc1CC3,93*!,0
Cc1ccccc1CC(=O)N1CCN(C(=O)c2cc3ccccc3[nH]2)CC1,-5,32
O=C(CSc1cn(CCNC(=O)c2ccccc2F)c2ccccc12)NC1CCCC1,-2,0
O=C(c1ccncc1)N1CCN(c2[nH]ncc2-c2ccncc2)CC1,-1,-1
COc1ccc(C(=O)c2nc3c(n2O)CCCCC3)cc1OC,-6,20
COc1ccc([C@H]2C[C@@H](n3cc(-c4ccc(F)cc4)nn3)[C@H](O)CN2Cc2cccs2)cc1,2,-1
COc1cccc(C2CC(C(F)(F)F)n3ncc(C(=O)NCc4ccc(F)cc4)c3N2)c1 (stereo not drawn),-7,64*
O=C1C(=O)N(Cc2ccccc2)c2ccc(Br)cc21,5,48
Clc1ccccc1CN1CCc2c([nH]c3ccccc23)C1,-1,95*
Cc1cccc(N2CCN(C(=O)c3ccc(-c4cccnc4)nc3)CC2)c1,0,18
CCC(=O)Nc1cccnc1-c1ccc(C(=O)Nc2ccc(OC)c(Cl)c2)cc1,5,2

# Screening results deposited in PubChem by University of Kansas High Throughput Screening Laboratory.
